Experimental data published in PMC7862700, “An all-to-all approach to the identification of sequence-specific readers for epigenetic DNA modifications on cytosine”.

Key:
Test in all cases: DAPPL (digital affinity profiling via proximity ligation, sequencing); 10 mM Tris-HCl pH 7.5, 50 mM NaCl, 1 mM DTT, 4% glycerol, room temperature, 30 min; GST-TFs on glutathione beads, 16-mer random dsDNA library, 0.1% formaldehyde crosslink after washing; high values mean tight binding
FLI1 = target: T1, FLI1 (Homo sapiens, UniProt Q01543 1-452); settings: protein: recombinant; tags: N-terminal GST; dsDNA, one strand shown
T1 sequence: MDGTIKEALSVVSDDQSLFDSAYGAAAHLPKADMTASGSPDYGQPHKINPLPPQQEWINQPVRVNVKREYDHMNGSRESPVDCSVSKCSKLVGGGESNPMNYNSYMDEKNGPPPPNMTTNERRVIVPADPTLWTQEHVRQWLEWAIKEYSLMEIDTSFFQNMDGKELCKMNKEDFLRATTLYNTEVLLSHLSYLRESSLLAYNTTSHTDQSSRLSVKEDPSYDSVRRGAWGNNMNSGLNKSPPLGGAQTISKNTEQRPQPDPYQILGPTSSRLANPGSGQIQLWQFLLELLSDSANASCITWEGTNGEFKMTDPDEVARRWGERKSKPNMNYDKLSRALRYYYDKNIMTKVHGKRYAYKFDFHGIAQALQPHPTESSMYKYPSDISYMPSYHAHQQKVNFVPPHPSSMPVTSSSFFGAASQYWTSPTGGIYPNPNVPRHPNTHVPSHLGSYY
In short: (§1)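 Human transcription factors were made in yeast as GST fusions, captured on glutathione beads and barcoded with DNA. With a tag-only sample included, the pool was incubated with 200 nmole of a random double-stranded 16-mer DNA library in Tris/NaCl/DTT/glycerol buffer at room temperature for 30 min, then crosslinked with 0.1% formaldehyde after washing, ligated by proximity, amplified and sequenced. For binding signal, each hexamer's read frequency for a factor is divided by its frequency for the tag-only sample.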

ELK1 = target: T2, ELK1 (Homo sapiens, UniProt P19419 1-428); settings: protein: recombinant; tags: N-terminal GST; dsDNA, one strand shown
T2 sequence: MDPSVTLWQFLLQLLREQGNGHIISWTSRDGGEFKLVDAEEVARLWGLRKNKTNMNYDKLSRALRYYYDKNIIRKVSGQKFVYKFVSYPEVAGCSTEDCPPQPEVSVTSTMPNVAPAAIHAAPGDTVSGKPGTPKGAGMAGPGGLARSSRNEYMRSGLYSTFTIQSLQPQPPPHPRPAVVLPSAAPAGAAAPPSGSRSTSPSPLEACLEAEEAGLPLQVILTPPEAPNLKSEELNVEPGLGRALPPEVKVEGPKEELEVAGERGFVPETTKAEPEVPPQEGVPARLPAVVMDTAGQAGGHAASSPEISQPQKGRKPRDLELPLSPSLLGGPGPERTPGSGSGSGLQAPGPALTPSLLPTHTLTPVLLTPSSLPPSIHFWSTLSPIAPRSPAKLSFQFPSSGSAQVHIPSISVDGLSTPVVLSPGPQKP
In short: as §1

GABPA = target: T3, GABPA (Homo sapiens, UniProt Q06546 1-454); settings: protein: recombinant; tags: N-terminal GST; dsDNA, one strand shown
T3 sequence: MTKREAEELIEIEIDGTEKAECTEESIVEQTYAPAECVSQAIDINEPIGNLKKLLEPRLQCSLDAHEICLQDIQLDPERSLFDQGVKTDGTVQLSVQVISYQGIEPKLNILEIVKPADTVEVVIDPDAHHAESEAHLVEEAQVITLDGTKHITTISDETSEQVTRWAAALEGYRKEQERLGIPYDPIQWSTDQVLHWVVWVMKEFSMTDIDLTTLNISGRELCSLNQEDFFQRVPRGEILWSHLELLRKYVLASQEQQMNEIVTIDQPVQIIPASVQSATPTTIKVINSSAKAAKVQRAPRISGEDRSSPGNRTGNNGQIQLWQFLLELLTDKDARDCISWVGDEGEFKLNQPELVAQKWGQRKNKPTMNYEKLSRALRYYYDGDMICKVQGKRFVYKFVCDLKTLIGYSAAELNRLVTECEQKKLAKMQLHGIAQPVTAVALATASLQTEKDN
In short: as §1

ERG = target: T4, ERG (Homo sapiens, UniProt P11308 1-479); settings: protein: recombinant; tags: N-terminal GST; dsDNA, one strand shown
T4 sequence: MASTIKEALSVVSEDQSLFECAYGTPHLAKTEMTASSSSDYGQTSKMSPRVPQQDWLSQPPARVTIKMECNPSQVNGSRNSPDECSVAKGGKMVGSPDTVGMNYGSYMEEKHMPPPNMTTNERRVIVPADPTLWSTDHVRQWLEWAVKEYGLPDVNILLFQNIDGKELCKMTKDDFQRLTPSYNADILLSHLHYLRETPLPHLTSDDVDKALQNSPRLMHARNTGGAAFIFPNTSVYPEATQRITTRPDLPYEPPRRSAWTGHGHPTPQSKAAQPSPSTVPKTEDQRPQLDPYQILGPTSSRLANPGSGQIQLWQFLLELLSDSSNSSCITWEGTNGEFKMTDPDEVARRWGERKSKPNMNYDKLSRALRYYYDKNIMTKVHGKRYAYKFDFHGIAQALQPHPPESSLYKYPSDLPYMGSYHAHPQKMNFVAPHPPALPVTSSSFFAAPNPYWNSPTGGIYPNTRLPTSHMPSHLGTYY
In short: as §1

ELF1 = ELF1 (Homo sapiens, UniProt P32519 1-619); settings: protein: recombinant; tags: N-terminal GST; dsDNA, one strand shown
In short: as §1

EHF = target: T5, EHF (Homo sapiens, UniProt Q9NZC4 1-300); settings: protein: recombinant; tags: N-terminal GST; dsDNA, one strand shown
T5 sequence: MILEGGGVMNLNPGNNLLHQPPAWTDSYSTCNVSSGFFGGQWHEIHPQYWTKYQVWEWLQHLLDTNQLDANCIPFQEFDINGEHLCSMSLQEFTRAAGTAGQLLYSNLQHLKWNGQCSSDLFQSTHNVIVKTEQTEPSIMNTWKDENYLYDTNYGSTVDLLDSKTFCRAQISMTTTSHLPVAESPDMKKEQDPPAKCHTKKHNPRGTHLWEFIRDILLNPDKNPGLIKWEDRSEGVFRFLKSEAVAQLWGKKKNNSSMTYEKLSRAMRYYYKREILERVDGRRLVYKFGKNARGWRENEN
In short: as §1

SPIB = SPIB (Homo sapiens, UniProt Q01892 1-262); settings: protein: recombinant; tags: N-terminal GST; dsDNA, one strand shown
In short: as §1

ELK3 = target: T6, ELK3 (Homo sapiens, UniProt P41970 1-407); settings: protein: recombinant; tags: N-terminal GST; dsDNA, one strand shown
T6 sequence: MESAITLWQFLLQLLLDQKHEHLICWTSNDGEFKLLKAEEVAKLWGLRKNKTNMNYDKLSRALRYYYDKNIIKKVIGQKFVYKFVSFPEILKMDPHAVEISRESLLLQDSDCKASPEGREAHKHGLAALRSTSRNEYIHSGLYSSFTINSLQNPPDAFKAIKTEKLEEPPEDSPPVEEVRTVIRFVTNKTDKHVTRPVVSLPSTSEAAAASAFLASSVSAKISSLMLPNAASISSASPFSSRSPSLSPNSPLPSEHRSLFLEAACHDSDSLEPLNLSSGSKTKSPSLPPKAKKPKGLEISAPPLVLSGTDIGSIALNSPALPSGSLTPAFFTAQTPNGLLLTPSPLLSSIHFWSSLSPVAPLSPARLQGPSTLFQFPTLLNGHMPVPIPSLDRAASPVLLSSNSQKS
In short: as §1

FEV = target: T7, FEV (Homo sapiens, UniProt Q99581 1-238); settings: protein: recombinant; tags: N-terminal GST; dsDNA, one strand shown
T7 sequence: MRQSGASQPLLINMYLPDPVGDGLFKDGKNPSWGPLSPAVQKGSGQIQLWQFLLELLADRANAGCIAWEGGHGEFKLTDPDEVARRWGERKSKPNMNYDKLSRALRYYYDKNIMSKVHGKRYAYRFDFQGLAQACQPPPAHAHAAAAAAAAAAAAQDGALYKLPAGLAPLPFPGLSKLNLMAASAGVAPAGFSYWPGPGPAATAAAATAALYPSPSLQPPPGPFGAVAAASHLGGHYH
In short: as §1

ETV5 = ETV5 (Homo sapiens, UniProt P41161 1-510); settings: protein: recombinant; tags: N-terminal GST; dsDNA, one strand shown
In short: as §1

HSF1 = HSF1 (Homo sapiens, UniProt Q00613 1-529); settings: protein: recombinant; tags: N-terminal GST; chain copies: 3; dsDNA, one strand shown
In short: as §1

SPIC = target: T8, SPIC (Homo sapiens, UniProt Q8N5J4 1-248); settings: protein: recombinant; tags: N-terminal GST; dsDNA, one strand shown
T8 sequence: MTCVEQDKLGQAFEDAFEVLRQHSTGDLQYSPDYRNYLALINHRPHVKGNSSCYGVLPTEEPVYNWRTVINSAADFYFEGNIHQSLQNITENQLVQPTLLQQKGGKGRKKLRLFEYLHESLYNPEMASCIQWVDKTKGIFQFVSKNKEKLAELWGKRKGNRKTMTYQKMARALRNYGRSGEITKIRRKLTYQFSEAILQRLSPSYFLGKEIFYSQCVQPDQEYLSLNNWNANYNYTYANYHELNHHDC
In short: as §1

ELF4 = ELF4 (Homo sapiens, UniProt Q99607 1-663); settings: protein: recombinant; tags: N-terminal GST; dsDNA, one strand shown
In short: as §1

ELK4 = target: T9, ELK4 (Homo sapiens, UniProt P28324-2 1-405); settings: protein: recombinant; tags: N-terminal GST; dsDNA, one strand shown
T9 sequence: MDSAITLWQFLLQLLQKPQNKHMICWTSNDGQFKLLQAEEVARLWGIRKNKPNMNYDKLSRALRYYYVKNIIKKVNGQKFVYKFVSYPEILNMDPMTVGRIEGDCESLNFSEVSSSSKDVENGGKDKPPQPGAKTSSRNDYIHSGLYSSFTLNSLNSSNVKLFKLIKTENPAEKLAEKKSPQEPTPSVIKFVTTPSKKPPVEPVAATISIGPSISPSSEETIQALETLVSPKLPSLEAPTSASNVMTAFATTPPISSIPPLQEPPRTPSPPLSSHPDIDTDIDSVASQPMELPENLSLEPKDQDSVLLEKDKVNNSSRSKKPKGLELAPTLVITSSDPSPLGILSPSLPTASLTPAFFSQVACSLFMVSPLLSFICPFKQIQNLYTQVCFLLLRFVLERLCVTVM
In short: as §1

ETV2 = target: T10, ETV2 (Homo sapiens, UniProt O00321 1-342); settings: protein: recombinant; tags: N-terminal GST; dsDNA, one strand shown
T10 sequence: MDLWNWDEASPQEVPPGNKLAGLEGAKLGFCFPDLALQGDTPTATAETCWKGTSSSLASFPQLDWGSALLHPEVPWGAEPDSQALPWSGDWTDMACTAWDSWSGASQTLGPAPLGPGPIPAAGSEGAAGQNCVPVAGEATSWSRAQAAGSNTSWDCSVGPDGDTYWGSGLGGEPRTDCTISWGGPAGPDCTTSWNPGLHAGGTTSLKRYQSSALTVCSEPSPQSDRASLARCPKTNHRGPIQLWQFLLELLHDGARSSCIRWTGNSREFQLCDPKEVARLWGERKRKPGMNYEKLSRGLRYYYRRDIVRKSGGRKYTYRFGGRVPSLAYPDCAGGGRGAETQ
In short: as §1

ELF3 = target: T11, ELF3 (Homo sapiens, UniProt P78545 1-371); settings: protein: recombinant; tags: N-terminal GST; dsDNA, one strand shown
T11 sequence: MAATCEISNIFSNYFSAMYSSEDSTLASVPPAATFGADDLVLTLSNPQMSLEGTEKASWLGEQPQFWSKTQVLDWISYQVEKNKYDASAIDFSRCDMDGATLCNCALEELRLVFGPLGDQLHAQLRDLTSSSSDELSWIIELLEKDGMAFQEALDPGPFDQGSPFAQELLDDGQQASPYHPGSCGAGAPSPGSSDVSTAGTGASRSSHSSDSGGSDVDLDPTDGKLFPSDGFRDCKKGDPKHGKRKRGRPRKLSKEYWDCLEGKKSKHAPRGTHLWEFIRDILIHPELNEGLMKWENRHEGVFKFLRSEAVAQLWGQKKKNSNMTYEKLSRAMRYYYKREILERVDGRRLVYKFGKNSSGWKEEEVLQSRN
In short: as §1

CRX = CRX (Homo sapiens, UniProt O43186 1-299); settings: protein: recombinant; tags: N-terminal GST; dsDNA, one strand shown
In short: as §1

ETV1 = ETV1 (Homo sapiens, UniProt P50549 1-477); settings: protein: recombinant; tags: N-terminal GST; dsDNA, one strand shown
In short: as §1

Sequence of HSF1 (Q00613 whole entry): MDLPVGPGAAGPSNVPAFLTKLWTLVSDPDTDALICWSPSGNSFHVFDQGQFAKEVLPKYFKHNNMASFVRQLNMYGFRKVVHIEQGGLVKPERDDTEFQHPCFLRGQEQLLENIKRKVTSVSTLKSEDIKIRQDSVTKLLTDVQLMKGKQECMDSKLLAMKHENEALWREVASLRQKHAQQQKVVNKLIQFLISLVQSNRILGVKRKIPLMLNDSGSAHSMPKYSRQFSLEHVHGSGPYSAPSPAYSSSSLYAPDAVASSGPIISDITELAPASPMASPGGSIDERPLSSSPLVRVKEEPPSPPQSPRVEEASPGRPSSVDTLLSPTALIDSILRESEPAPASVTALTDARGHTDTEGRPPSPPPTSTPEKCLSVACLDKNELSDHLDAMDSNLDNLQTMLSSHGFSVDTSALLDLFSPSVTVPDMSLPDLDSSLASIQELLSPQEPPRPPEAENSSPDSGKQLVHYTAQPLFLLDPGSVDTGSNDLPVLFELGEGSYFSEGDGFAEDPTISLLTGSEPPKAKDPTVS
Sequence of SPIB (Q01892 whole entry): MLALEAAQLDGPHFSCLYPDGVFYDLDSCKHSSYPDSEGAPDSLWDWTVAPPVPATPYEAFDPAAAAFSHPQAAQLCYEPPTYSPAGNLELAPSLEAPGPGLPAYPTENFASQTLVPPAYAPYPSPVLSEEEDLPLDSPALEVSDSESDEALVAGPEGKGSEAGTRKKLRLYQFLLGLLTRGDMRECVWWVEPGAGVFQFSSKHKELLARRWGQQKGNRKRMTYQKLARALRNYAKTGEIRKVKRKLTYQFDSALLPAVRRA
Sequence of CRX (O43186 whole entry): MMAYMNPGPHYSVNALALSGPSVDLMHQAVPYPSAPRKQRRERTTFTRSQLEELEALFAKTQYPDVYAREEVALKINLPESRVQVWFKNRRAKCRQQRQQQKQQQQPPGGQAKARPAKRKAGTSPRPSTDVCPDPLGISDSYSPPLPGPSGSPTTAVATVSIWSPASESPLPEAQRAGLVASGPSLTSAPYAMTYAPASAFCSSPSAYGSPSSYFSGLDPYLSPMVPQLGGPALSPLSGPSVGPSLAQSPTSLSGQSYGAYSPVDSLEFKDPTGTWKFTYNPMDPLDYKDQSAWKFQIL
Sequence of ELF4 (Q99607 whole entry): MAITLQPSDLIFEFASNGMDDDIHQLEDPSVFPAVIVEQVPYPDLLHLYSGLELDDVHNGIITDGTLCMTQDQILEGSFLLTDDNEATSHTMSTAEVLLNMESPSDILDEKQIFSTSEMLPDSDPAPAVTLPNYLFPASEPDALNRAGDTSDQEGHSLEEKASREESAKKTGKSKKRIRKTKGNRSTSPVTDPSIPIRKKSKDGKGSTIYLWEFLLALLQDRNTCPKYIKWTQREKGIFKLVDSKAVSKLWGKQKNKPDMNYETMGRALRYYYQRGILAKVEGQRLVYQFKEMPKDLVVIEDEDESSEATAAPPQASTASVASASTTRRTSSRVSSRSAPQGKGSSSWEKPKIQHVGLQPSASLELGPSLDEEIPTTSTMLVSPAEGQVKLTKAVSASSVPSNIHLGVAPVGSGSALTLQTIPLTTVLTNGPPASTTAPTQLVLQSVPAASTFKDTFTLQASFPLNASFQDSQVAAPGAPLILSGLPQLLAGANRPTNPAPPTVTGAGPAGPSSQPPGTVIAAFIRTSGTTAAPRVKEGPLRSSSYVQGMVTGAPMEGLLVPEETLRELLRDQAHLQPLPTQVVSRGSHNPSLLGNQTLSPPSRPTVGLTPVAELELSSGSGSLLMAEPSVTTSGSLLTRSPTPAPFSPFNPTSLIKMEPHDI
Sequence of ELF1 (P32519 whole entry): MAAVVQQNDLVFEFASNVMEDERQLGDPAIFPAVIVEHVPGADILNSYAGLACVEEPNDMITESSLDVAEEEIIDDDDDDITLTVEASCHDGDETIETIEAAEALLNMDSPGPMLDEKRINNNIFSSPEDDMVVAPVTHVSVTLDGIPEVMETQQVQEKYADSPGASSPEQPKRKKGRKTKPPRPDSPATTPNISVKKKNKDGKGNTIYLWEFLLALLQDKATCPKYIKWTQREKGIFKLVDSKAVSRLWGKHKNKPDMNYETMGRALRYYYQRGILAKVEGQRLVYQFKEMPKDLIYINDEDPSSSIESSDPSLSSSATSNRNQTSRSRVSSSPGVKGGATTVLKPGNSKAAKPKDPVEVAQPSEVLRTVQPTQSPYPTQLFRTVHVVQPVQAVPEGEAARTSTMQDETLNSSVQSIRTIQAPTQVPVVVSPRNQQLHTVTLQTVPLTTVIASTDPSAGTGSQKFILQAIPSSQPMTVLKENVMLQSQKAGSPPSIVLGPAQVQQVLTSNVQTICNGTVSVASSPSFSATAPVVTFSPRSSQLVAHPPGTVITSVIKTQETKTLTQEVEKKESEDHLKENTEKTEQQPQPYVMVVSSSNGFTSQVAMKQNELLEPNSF
Sequence of ETV1 (P50549 whole entry): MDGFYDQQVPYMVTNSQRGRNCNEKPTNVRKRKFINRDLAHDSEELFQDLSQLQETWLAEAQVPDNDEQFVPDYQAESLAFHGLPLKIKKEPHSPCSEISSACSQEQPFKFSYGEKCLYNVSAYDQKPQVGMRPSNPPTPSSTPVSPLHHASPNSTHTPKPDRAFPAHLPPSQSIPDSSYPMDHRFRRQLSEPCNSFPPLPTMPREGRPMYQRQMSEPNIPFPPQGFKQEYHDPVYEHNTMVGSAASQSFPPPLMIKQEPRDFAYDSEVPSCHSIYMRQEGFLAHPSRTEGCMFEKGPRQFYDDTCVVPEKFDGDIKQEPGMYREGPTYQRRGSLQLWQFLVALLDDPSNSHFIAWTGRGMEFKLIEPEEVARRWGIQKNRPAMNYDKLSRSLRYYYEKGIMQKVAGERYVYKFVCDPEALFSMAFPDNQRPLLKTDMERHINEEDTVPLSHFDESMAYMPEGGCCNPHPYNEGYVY
Sequence of ETV5 (P41161 whole entry): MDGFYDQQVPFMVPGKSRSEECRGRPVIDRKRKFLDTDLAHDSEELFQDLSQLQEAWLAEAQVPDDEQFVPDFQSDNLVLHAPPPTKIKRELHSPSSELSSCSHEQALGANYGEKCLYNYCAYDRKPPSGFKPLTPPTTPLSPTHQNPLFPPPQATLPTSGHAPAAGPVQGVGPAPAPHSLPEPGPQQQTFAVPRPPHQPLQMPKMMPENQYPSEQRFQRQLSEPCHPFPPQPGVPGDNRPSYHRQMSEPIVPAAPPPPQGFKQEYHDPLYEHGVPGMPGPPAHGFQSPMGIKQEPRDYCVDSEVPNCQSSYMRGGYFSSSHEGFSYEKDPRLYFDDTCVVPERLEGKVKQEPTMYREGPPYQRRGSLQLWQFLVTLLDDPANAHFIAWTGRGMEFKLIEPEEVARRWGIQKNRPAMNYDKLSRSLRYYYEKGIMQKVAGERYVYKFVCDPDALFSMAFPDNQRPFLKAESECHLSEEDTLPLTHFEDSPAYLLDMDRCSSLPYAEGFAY

## TATCAG
FLI1
  binding signal: 1.15 fold enrichment (6-mer frequency, TF over GST control)
ELK1
  binding signal: 1.21 fold enrichment (6-mer frequency, TF over GST control)
GABPA
  binding signal: 1.14 fold enrichment (6-mer frequency, TF over GST control)
ERG
  binding signal: 1.09 fold enrichment (6-mer frequency, TF over GST control)
ELF1
  binding signal: 1.15 fold enrichment (6-mer frequency, TF over GST control)
EHF
  binding signal: 1.13 fold enrichment (6-mer frequency, TF over GST control)
SPIB
  binding signal: 1.2 fold enrichment (6-mer frequency, TF over GST control)
ELK3
  binding signal: 1.15 fold enrichment (6-mer frequency, TF over GST control)
FEV
  binding signal: 1.07 fold enrichment (6-mer frequency, TF over GST control)
ETV5
  binding signal: 1.14 fold enrichment (6-mer frequency, TF over GST control)
HSF1
  binding signal: 1.11 fold enrichment (6-mer frequency, TF over GST control)
SPIC
  binding signal: 1.03 fold enrichment (6-mer frequency, TF over GST control)
ELF4
  binding signal: 1.18 fold enrichment (6-mer frequency, TF over GST control)
ELK4
  binding signal: 1.35 fold enrichment (6-mer frequency, TF over GST control)
ETV2
  binding signal: 1.01 fold enrichment (6-mer frequency, TF over GST control)
ELF3
  binding signal: 1.09 fold enrichment (6-mer frequency, TF over GST control)
CRX
  binding signal: 1.47 fold enrichment (6-mer frequency, TF over GST control)
ETV1
  binding signal: 1.14 fold enrichment (6-mer frequency, TF over GST control)
